40 molecules from PubChem BioAssay (Tox21) can be followed below.

Records with an inconclusive call do not appear. Unmarked numbers belong to inactive results. Activity calls are given as the source filed them. Calls follow the shape of the dose curve; as a rule, active = well fitted cell-killing curve with a large enough effect in the repeat runs; inconclusive = weak or mixed curves, or effect the other way; inactive = no such curve, though single readings can be large or run the other way.
% is scaled to controls: 0 for no effect and ±100 for the full control effect; potency is read from the fitted curve at half-maximal effect.

This assay can be described thus: qHTS assay to identify small molecule antagonists of the progesterone receptor (PR) signaling pathway - cell viability counter screen (AID 1346798). Also: nearly all actives have a fitted effect of over 50% in size. Particulars: PR-UAS-bla HEK293T viability, CellTiter-Glo luminescence, 16 h; series mostly up to 92.4 µM; activity change, negative = cytotoxicity: at the top concentration. From the text: National Center for Advancing Translational Sciences [NCATS]
NIH Chemical Genomics Center [NCGC]
U.S. Environmental Protection Agency [EPA]
National Institutes of Environmental Health Sciences [NIEHS]
National Toxicology Program [NTP]
U.S. Food and Drug Administration [FDA]
Progesterone receptor (PR), a nuclear hormone receptor, plays an important role in development, metabolic homeostasis and reproduction. It is activated by the steroid hormone progesterone. Endocrine disrupting chemicals (EDCs) and their interactions with steroid hormone receptors like PR causes disruption of normal endocrine function. To identify the compounds that inhibit PR signaling, a PR-UAS-bla GripTite cell line i.e. PR-UAS-bla HEK293T (Invitrogen, Carlsbad, CA, USA) containing a beta-lactamase reporter gene under the control of an UAS response element was used to screen Tox21 10K compound library. The cytotoxicity of the Tox21 compound library against the PR-bla cell line was tested in parallel by measuring the cell viability using CellTiter-Glo assay in the same wells.
Tox21 Assay Protocol Summary:
PR-UAS-bla HEK293T cells were dispensed at 3,000 cells/4 uL of assay medium containing 2% charcoal stripped FBS per well into black wall/clear-bottom 1536-well plates using a Multidrop Combi (ThermoFisher Scientific, Waltham, MA) dispenser. After the assay plates were incubated at a 37C and 5% CO2 for 4 hr, 23 nL of compounds dissolved in DMSO, positive controls or DMSO only was transferred to the assay plate by a Pintool station (Kalypsys, San Diego, CA), followed by addition of 1 uL of R5020 in assay medium using a Flying Reagent Dispenser (FRD, Aurora Discovery, San Diego, CA). The plates were incubated at 37C and 5% CO2 for 16 hr. Then 1 uL of LiveBLAzer B/G FRET substrate was added using a Flying Reagent Dispenser, the plates were incubated at room temperature for 2 hours, and fluorescence intensity was measured by an Envision plate reader (PerkinElmer, Shelton, CT). For cell viability readout that measures cytotoxicity, 4 uL/well of CellTiter-Glo reagent was added into the assay plates using a FRD. After 30 min incubation at room temperature, the luminescence intensity in the plates was measured using a ViewLux (PerkinElmer) plate reader.
`CCCC(c1cc(C(C)(C)C)c(O)cc1C)c1cc(C(C)(C)C)c(O)cc1C`: the Potency was 22 µM (active). `N/C(=N\N=C\c1ccc(Cl)cc1)N/N=C/c1ccc(Cl)cc1`: the Potency is 29.8 µM (active). Still for that read-out and setting: to `O=C(Nc1cccc(C(F)(F)F)c1)c1cc(Br)cc(Br)c1O` belongs 21.7 µM (active). As for `Clc1ccc2n[nH]nc2c1`, the “activity change, negative = cytotoxicity” value was -2.69%.

Take `CNC(=O)c1ccccc1`: the “activity change, negative = cytotoxicity” value was 4.94%. Take `CCCCN(CCCC)c1ccc(C(=O)c2ccccc2C(=O)O)c(O)c1`: the “activity change, negative = cytotoxicity” value was -15.4%. Turning to `C=CC(=O)OCC(CO)(COCC(COC(=O)C=C)(COC(=O)C=C)COC(=O)C=C)COC(=O)C=C`, the Potency was 15.2 µM (active).

In the case of `CC(=O)N1CCN(c2ccc(OC[C@H]3CO[C@](Cn4ccnc4)(c4ccc(Cl)cc4Cl)O3)cc2)CC1`, the Potency is 30.6 µM (active). Regarding `CCCCN(CCCC)C(=O)N(CCCC)CCCC`, the “activity change, negative = cytotoxicity” value is 5.93%.

Turning to `[O-][n+]1ccccc1SSc1cccc[n+]1[O-]`, the Potency was 0.116 µM (active). Take `CCc1cc(Cc2cc(CC)cc(C(C)(C)C)c2O)c(O)c(C(C)(C)C)c1`: the Potency was 38.6 µM (active).

As for `NC(=O)NS(=O)(=O)c1ccc(N)cc1`, the “activity change, negative = cytotoxicity” value is 3.47% [at 42.5 µM]. Regarding `COc1cc(/C=C/C(=O)O[C@H]2CC[C@]34C[C@]35CC[C@]3(C)[C@@H]([C@H](C)CCC=C(C)C)CC[C@@]3(C)[C@@H]5CC[C@H]4C2(C)C)ccc1O`, the “activity change, negative = cytotoxicity” value is 1.51% [at 42.5 µM]. As to `Cc1onc(-c2c(Cl)cccc2Cl)c1C(=O)N[C@@H]1C(=O)N2[C@@H]1SC(C)(C)[C@@H]2C(=O)O`, the “activity change, negative = cytotoxicity” value is -1.45% [at 42.5 µM]. Regarding `CN(C/C=C/C#CC(C)(C)C)Cc1cccc2ccccc12`, the Potency was 26.6 µM (active). Take `N=C1N=C(N)c2ccccc21`: the “activity change, negative = cytotoxicity” value is -13.8%. Same read-out and setting: to `CCN(C(=O)c1cc(C)cc(OC[C@H](C)Nc2ccncc2)c1)C(C)C` belongs -7.13% [at 42.5 µM].

As to `O=[N+]([O-])c1cc([N+](=O)[O-])c2ccc(S(=O)(=O)O)cc2c1O`, the “activity change, negative = cytotoxicity” value is 5.59%. As for `CCOC(=O)O[C@H](C)OC(=O)c1ccc2c(c1)cc(C(=O)NC1CCN(C(C)C)CC1)n2Cc1cc(-c2ccc(Cl)s2)on1`, the Potency was 22.7 µM (active). Same read-out and setting: the result for `CCCCCOc1ccccc1/C(=C\SC)n1ccnc1` reads 5.31 µM (active). With `O=C1CCCc2c1cc1ccc3cccc4ccc2c1c34`, the “activity change, negative = cytotoxicity” value is 2.13%. For `O=CC=C(c1ccccc1)c1ccccc1`, the Potency is 61.6 µM (active).

Take `CC(C)(C)CC(C)(C)c1ccc(OCCOCC[N+](C)(C)Cc2ccccc2)cc1`: the Potency is 54.4 µM (active). In the case of `O=C(Nc1cccc(Cl)c1)OCC#CCCl`, the Potency is 54.5 µM (active).

With `O=[N+]([O-])c1cc(Cl)c(Cl)c(Cl)c1Cl`, the “activity change, negative = cytotoxicity” value was 14.1%. Same read-out and setting: to `O=C1Cc2cc(CCN3CCN(c4nsc5ccccc45)CC3)c(Cl)cc2N1` belongs -19.5% [at 42.5 µM]. Take `CCCCCCCCNC(C)C(O)c1ccc(SC(C)C)cc1` (stereo not given): the Potency was 29.8 µM (active).

In the case of `CC(=O)SC[C@@H](Cc1ccccc1)C(=O)NCC(=O)OCc1ccccc1`, the “activity change, negative = cytotoxicity” value was 0.214% [at 42.5 µM]. For the molecule `Oc1cc2ccccc2c2ccccc12`, the Potency is 6.86 µM (active). Same read-out and setting: the result for `[Cl][Bi]([Cl])([c]1ccccc1)([c]1ccccc1)[c]1ccccc1` reads 3.05 µM (active); that for `NC(=NCCCCCCN=C(N)/N=C(\N)Nc1ccc(Cl)cc1)/N=C(\N)Nc1ccc(Cl)cc1`, “inactive”. Regarding `COC(=O)c1cc(Cl)ccc1OC`, the “activity change, negative = cytotoxicity” value was -2.94% [at 42.5 µM]. Consider `Oc1ccc(Cl)cc1Sc1cc(Cl)ccc1O`, for which the Potency is 54.4 µM (active).

Turning to `CCCCCCOC(=O)c1ccc(O)cc1`, the “activity change, negative = cytotoxicity” value was -10.2%.

On to `CC(C)(C)C(=O)OCOC(=O)[C@@H]1N2C(=O)[C@@H](NC(=O)[C@H](N)c3ccccc3)[C@H]2SC1(C)C`, for which the “activity change, negative = cytotoxicity” value was -5.85% [at 42.5 µM]. On the same count and under the same terms, the result for `CCCC(=O)OC[C@@H](OC(=O)CCC)[C@@H](OC(=O)CCC)[C@H](Cn1c2nc(=O)[nH]c(=O)c-2nc2cc(C)c(C)cc21)OC(=O)CCC` reads 22.9% [at 42.5 µM]. For the molecule `CCCCCCCC[N+](CCCCCCCC)(CCCCCCCC)CCCCCCCC`, the Potency is 30.6 µM (active). For `CC(NN)c1ccccc1` (stereo not given), the activity change, negative = cytotoxicity was 0.118% [at 18.9 µM].

As for `C1CCCC1`, the “activity change, negative = cytotoxicity” value was 5.86%.

For `Cc1onc(-c2ccccc2Cl)c1C(=O)N[C@@H]1C(=O)N2[C@@H]1SC(C)(C)[C@@H]2C(=O)O`, the “activity change, negative = cytotoxicity” value is -0.741% [at 42.5 µM].
